Shown are actives, neighbours in structure and some others; about 0.97% of the full set was active somewhere.
RecA intein inh: Mtb RecA intein splicing inhibition; P9WHJ3; cell-free RecA intein splicing, fluorescence; inhibition, % (no concentration beside the values); 290,000 tested, 0.75% active; AID 2221; in the data active means inhibition above about 30%
UGM FP inh: inhibitors of M. tuberculosis UDP-galactopyranose mutase; P9WIQ1; purified UGM, fluorescence polarization probe displacement; inhibition, % at 10 µM; 320,000 tested, 0.06% active; AID 504406; in the data active means inhibition above about 10%, passing the limit was not always enough
Mtb BioA inh: BioA (M. tuberculosis) enzyme inhibition. AID 602481. inhibition, % at 9.99 µM. 360,000 tested, 0.096% active. purified M. tuberculosis BioA enzyme, plate reader; in the data active means inhibition above about 40%
TcdB inh: TcdB glycohydrolase inhibition; P18177; TcdB glycohydrolase enzymatic assay, plate reader; inhibition, % at 9.99 µM; 350,000 tested, 0.24% active; AID 652162; in the data active means inhibition above about 10%
Rv3671c protease: inhibitors of M. tuberculosis serine protease Rv3671c | inhibition, % at 5.96 µM | 320,000 tested, 0.048% active | AID 2606; in the data active means inhibition above about 38%;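 further: extracellular domain of Rv3671c used as enzyme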
Target sequence (P9WHR9 whole entry, looked up, the tested form may be a part): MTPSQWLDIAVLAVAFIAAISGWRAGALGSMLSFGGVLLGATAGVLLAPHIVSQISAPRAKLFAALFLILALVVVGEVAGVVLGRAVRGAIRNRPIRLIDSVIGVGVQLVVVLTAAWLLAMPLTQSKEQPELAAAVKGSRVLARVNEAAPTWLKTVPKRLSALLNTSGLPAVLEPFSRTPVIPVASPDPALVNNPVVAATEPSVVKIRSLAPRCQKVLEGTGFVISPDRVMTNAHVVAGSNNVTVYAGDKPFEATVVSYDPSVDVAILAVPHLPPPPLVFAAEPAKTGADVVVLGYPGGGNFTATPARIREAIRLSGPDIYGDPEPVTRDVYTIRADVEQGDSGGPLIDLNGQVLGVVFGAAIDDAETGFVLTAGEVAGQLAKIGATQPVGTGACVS
FadD28 binding: M. tuberculosis FadD28 bisubstrate binding inhibition | FadD28 bisubstrate probe binding, fluorescence polarization | inhibition, % at 12.5 µM | 360,000 tested, 0.22% active | AID 588549; in the data active means inhibition above about 8.5%, passing the limit was not always enough
GFP chromophore: counter-screen GFP chromophore formation inhibition. shares compounds with RecA intein inh. cell-free GFP chromophore formation, fluorescence. EC50, µM. 2,100 tested, 83% active. AID 434968; call rule not given here
A number is an active result; i = inactive; nt = no result shown.

SMILES | RecA intein inh | UGM FP inh | Mtb BioA inh | TcdB inh | Rv3671c protease | FadD28 binding | GFP chromophore
Cc1cc(C)n(-c2ccc(NN=C(C#N)C#N)cc2)n1 | 57 | i | i | i | i | i | 19
COCC#Cc1ccc2c(c1)O[C@@H](CN(C)S(=O)(=O)c1ccc(C)cc1)[C@H](C)CN([C@H](C)CO)S2(=O)=O | nt | nt | i | i | nt | nt | nt
Cc1[nH]nc2c1C(c1cccc(OC(=O)N3CCOCC3)c1)C(C#N)=C(N)O2 (stereo unspecified) | 59.4 | i | i | nt | i | i | 35.4
CCn1c(SCC(=O)Nc2nc(-c3ccc(C)cc3)cs2)nnc1-c1ccccc1O | 38 | i | i | nt | i | i | i
O=c1[nH]cc(N=Cc2cc(Cl)cc(Cl)c2O)c(=O)[nH]1 | 77 | i | i | i | i | i | 13
COCC(=O)N1[C@H](CO)[C@@H](c2ccccc2)C12CN(C(=O)Cc1ccccn1)C2 | nt | nt | nt | i | nt | nt | nt
COc1cc(/C=C2\C(=O)N(c3ccc(NC(C)=O)cc3)N=C2c2ccccc2)ccc1O | 83 | i | i | i | i | i | i
C[C@@H]1CN([C@@H](C)CO)C(=O)c2cc(NC(=O)NC3CCCCC3)ccc2O[C@@H](C)CCCCO[C@H]1CN(C)Cc1ccc(C(F)(F)F)cc1 | nt | nt | i | i | nt | nt | nt
CN1CCN(C(c2ccc(C(F)(F)F)cc2)c2cc(Cl)c3cccnc3c2O)CC1 (stereo unspecified) | 44 | i | nt | i | i | nt | 18
Cc1ccc(N(C(=O)CCl)C(C(=O)NC2CCCCC2)c2cccnc2)cc1C (stereo unspecified) | 72 | i | nt | nt | i | nt | 2.6
O=C1C(Cl)=C(NCCN2CCCCC2)C(=O)c2ccccc21 | 48.1 | i | nt | nt | i | i | 26.3
CCc1ccc(S(=O)(=O)/N=C2\C=C(Nc3cccc(C(=O)O)c3)C(=O)c3ccccc32)cc1 | 95 | i | i | i | i | i | 0.42
Cc1cc(C(=O)Nc2cccc3c2O[C@@H](CN(C)S(=O)(=O)c2ccccc2)[C@H](C)CN([C@H](C)CO)C3=O)n(C)n1 | nt | nt | i | i | nt | nt | nt
Nc1cc(Cl)c2nonc2c1[N+](=O)[O-] | nt | i | nt | nt | i | i | nt
CC(=O)N1CC2(C1)[C@H](c1ccc(-c3cccc(F)c3)cc1)[C@H](CO)N2CC1CCCC1 | nt | nt | nt | i | nt | nt | nt
Cc1ccc(NC(=O)c2sc3ncnc(N4CCN(c5ccccn5)CC4)c3c2C)c(C)c1 | 73.0 | i | i | i | i | i | i
Cc1cc(C)cc(NC(=O)COC(=O)c2cccc(S(=O)(=O)N3CCCCC3)c2)c1 | nt | i | i | i | i | i | nt
CC(C)c1[nH]nc2c1C(c1ccc(OC(=O)c3ccco3)cc1)C(C#N)=C(N)O2 (stereo unspecified) | 46.2 | i | nt | i | i | i | 20.1
CCCOC(=O)c1c(N)n(Cc2cccs2)c2nc3ccccc3nc12 | i | i | i | nt | i | i | nt
Cc1nn(-c2ccccc2)c2c1C1(C(=O)N(C(C)C)c3ccccc31)C(C#N)=C(N)O2 (stereo unspecified) | 81.4 | i | i | nt | i | i | 11.9
C[C@@H]1CN([C@H](C)CO)C(=O)c2cc(NC(=O)Nc3ccc4c(c3)OCO4)ccc2O[C@H]1CN(C)C(=O)Nc1ccc(F)cc1 | nt | nt | i | nt | nt | nt | nt
O=C(C[C@H]1CC[C@@H]2[C@H](COC[C@H](O)CN2C(=O)c2ccccc2)O1)N1CCc2ccccc2C1 | nt | nt | i | i | nt | nt | nt
O=C(CS(=O)c1ccc(C(F)(F)F)cc1[N+](=O)[O-])Oc1ccccc1 (stereo unspecified) | 66.0 | i | i | nt | i | i | 14.8
COc1ccc(-c2nnc(Sc3nc4ccccc4o3)c3ccccc23)cc1 | 53 | i | nt | i | i | i | 1.5
CC(=O)N1N=C(c2ccco2)CC1c1cccs1 (stereo unspecified) | i | i | i | nt | i | i | nt
C/C(=N\NC(=S)NC(C)C)c1ccccc1 | i | i | nt | i | i | i | nt
Cc1[nH]nc2c1C(c1ccc(OC(=O)c3ccco3)cc1)C(C#N)=C(N)O2 (stereo unspecified) | 73.5 | i | i | nt | i | i | 32.7
C[C@@H]1CN([C@H](C)CO)C(=O)c2cc(-c3ccc(C(=O)N(C)C)cc3)cnc2O[C@H]1CN(C)C | nt | nt | i | i | nt | nt | nt
